# High-throughput results (PubChem BioAssay)
# PREPL inhibitor = human PREPL enzyme inhibition; recombinant PREPL, fluorescence polarization activity-based probe; inhibition, % at 5.96 µM; 320,000 compounds, 0.68% hits; AID 2751; in the data active = inhibition above about 43%;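 also: 0% = enzyme with DMSO and 100% = wells lacking enzyme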
# MEKK3 PB1 HTS = MEKK3-MEK5 PB1 interaction, increase or decrease; Q99759; binding response (% of control), % at 10 µM; 290,000 compounds, 1.4% hits; bead-based flow cytometry, Alexa488-MEK5 binding to MEKK3; actives lie on both sides; 0 = blocked by unlabeled MEK5, 100 = vehicle; AID 1529;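 active = binding response more than 3 SD above or below the average of its plate-row segment, actives on both sides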;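 also: Alexa488 bead fluorescence after subtracting the streptavidin-only scavenger bead signal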
# MEKK2mut PB1 HTS = signal of MEK5 binding to mutant human MEKK2 PB1 domain; bead flow cytometry, Alexa488-MEK5 binding to MEKK2 mutant; percent response, % at 10 µM; 290,000 compounds, 0.35% hits; in the data active = percent response above about 24%, passing the limit was not always enough
# ATG4B inh = blocks human ATG4B protease cleavage of LC3 substrate; inhibition, % at 8.33 µM; 340,000 compounds, 0.51% hits; Q9Y4P1; ATG4B cleavage of LC3-PLA2, NBD-HPC fluorescence, 1 h; in the data active = inhibition above about 40%
# Target sequence (Q9Y4P1 whole entry, looked up): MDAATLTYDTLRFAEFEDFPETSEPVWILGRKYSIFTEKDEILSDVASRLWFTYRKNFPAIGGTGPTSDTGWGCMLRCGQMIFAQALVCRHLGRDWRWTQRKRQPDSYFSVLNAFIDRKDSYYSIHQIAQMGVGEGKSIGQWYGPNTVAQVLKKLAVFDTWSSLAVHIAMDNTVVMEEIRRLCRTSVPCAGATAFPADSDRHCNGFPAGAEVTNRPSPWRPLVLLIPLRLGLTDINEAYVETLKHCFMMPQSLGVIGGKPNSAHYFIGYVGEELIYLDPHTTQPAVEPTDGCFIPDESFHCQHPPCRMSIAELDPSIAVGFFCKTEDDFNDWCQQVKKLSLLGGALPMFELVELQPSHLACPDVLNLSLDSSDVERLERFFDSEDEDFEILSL
# UBC13 inh = human UBC13 polyubiquitination inhibition; P61088; UBC13 polyubiquitin chain formation, TR-FRET; inhibition, % at 20 µM; 330,000 compounds, 0.47% hits; in the data active = inhibition above about 45%, passing the limit was not always enough
# Target sequence (P61088 whole entry, looked up): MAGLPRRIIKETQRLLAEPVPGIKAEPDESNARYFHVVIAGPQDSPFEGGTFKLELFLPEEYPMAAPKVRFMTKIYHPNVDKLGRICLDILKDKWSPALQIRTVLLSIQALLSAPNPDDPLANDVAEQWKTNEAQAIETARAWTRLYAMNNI
# MEKK2wt PB1 HTS = raises or lowers MEK5 binding to wildtype human MEKK2 PB1 domain. Q9Y2U5. bead flow cytometry, Alexa488-MEK5 binding to MEKK2 WT; actives lie on both sides. binding response (% of control), % at 10 µM. 290,000 compounds, 1.1% hits; in the data active = binding response below about 67% or above about 130%
# MEKK2wt confirm = raises or lowers MEK5 binding to wildtype human MEKK2, retest. shares compounds with MEKK3 PB1 HTS. bead flow cytometry, Alexa488-MEK5 binding to MEKK2 WT; actives lie on both sides. binding response (% of control), % at 10 µM. 5,900 compounds, 2.4% hits; in the data active = binding response below about 16% or above about 210%; inactive = in between
# MEKK2mut confirm = signal of MEK5 binding to mutant human MEKK2, retest | shares compounds with MEKK3 PB1 HTS | bead flow cytometry, Alexa488-MEK5 binding to MEKK2 mutant | percent response, % at 10 µM | 5,900 compounds, 2% hits | AID 1893; in the data active = percent response mostly above about 71%, no sharp cut-off; inactive = mostly below about 38%;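 also: higher means compound restores mutant binding toward wildtype level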
# MEKK3 confirm = MEKK3-MEK5 PB1 inhibition, single concentration confirmation. shares compounds with MEKK3 PB1 HTS. bead flow cytometry, Alexa488-MEK5 binding to MEKK3; active compounds read low. binding response (% of control), % at 10 µM. 5,900 compounds, 1.8% hits. AID 1894;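 active = binding response below 72% of control, or above a set upper limit, though filed actives all read lower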;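 also: 100% = DMSO only wells and 0% = binding blocked by excess unlabeled MEK5; lower values mean stronger disruption of MEK5 binding to MEKK3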
# Numbers without * were called inactive; x = no result given; [ ] = dose if it differs, or a comment. In the library only some 3.1% were active in any assay of this set; here they are far more common.
SMILES,PREPL inhibitor,MEKK3 PB1 HTS,MEKK2mut PB1 HTS,ATG4B inh,UBC13 inh,MEKK2wt PB1 HTS,MEKK2wt confirm,MEKK2mut confirm,MEKK3 confirm
Cc1cccn2c(=O)c(/C=C(\C#N)C(=O)NC3CCS(=O)(=O)C3)c(Oc3ccc(F)cc3)nc12 (stereo not given),-1,104,6,-6,6,107,x,x,x
Cc1ccc(C(=O)N/C(=C\C=C\c2ccccc2)C(=O)NCc2ccco2)cc1,-10,146*,0,-6,-3,107,96,-5,101
NC(=O)c1nn(-c2ccccc2)nc1NC(=O)Cn1nnc(-c2ccccc2)n1,-1,132*,-1,-2,-1,104,92,-5,99
C=CCN(C/C(=N\O)c1sc(C(=O)OCC)nc1C)c1cccc(Br)c1,-9,105,6,-6,4,101,x,x,x
COc1cc(/C=N/NC(=O)C(=O)NCC2CCCO2)ccc1O (stereo not given),10,162*,3,3,-11,117,103,0,103
Cn1c2ccccc2c(=O)c2cc(C#Cc3cccc(N)c3)ccc21,25,x,x,-3,-18,x,x,x,x
COc1cc(N2CCCC2)c(OC)cc1/C=C(/C#N)c1ccc(F)cc1,2,99,39,-5,-44,53*[inhibitor],101,-6,102
COc1ccc(/C=C/C(=O)NCCn2c(C)cc3ccccc32)cc1OC,-3,67*[inhibitor],5,-12,4,83,110,11,103
O=c1cc(CSc2ccccc2)nc(-c2ccncc2)[nH]1,2,46*[inhibitor],-15,-2,-3,61,100,8,100
C=CCN1c2ccccc2[C@]23C[C@@H](C(=O)OC)N(C(=O)C4CCC4)C2=NC(C(=O)OC)=C(C(=O)OC)[C@H]13,-2,91,0,-18,7,79,x,x,x
CC(=O)c1cccc(N/C=C\C(=O)c2ccc(C)cc2)c1,-1,135*,0,20,x,105,105,8,108
Cc1cc(C)c2c(n1)SCC(=O)N2CC(=O)Nc1c(C)cccc1C,4,96,-1,1,2,94,x,x,x
COc1ccc(-c2csc(NC(=O)CN3C(=O)CCC3=O)n2)c(OC)c1,-8,142*,1,-1,4,111,97,-4,95
CCOC(=O)c1c(CSC(=N)N)n(-c2ccccc2)c2cc(Br)c(OC(C)=O)cc12,-3,102,22,35,28,143*,169,48,112
O=S(=O)(Nc1nc2ccccc2nc1NCC1CCCO1)c1ccccc1 (stereo not given),-2,53*[inhibitor],-25,-5,-8,70,94,-7,96
COc1ccc(Cl)cc1NC(=O)c1cc(-c2ccccc2O)n[nH]1,13,103,-2,5,0,105,x,x,x
CC(Nc1ccccc1)c1ccncc1 (stereo not given),1,133*,6,6,2,124,102,-26,98
Cc1c(CCNC=O)cc(C)c2c3c(oc12)CCCC3,x,x,x,2,x,x,x,x,x
CCc1cccc(NC(=O)C2CCCN2S(=O)(=O)c2ccc3c(c2)n(C)c(=O)c(=O)n3C)c1 (stereo not given),1,71*[inhibitor],-15,1,-8,70,127,20,108
COc1ccc(Nc2nc(NCCN3CCOCC3)nc(Nc3ccc(OC)cc3)n2)cc1,37,105,5,-5,-2,108,x,x,x
COC(=O)C[C@H]1c2cc(C(F)(F)F)ccc2S(=O)(=O)N1Cc1ccc(OC)cc1,10,103,-2,-4,10,101,x,x,x
Cc1cccc(CC(=O)NCCn2c(C)cc3ccccc32)c1,12,79*[inhibitor],0,-6,-4,63*[inhibitor],105,-1,100
NS(=O)(=O)c1cccc(NC(=O)CSc2nc3ccccc3c(=O)n2CC2CCCO2)c1 (stereo not given),x,x,x,-11,8,x,x,x,x
CC(=O)N(C)c1nnc(-c2cnccn2)s1,-1,x,x,-3,2,x,x,x,x
C=CCn1c(N2CCN(c3ccc(OC)cc3)CC2)nc2c1c(=O)n(C)c(=O)n2C,43,83,-20,-5,4,80,x,x,x
SMILES,PREPL inhibitor,MEKK3 PB1 HTS,MEKK2mut PB1 HTS,ATG4B inh,UBC13 inh,MEKK2wt PB1 HTS,MEKK2wt confirm,MEKK2mut confirm,MEKK3 confirm
CC(C)c1nc(CNC(=O)C2CCC(=O)N(CCc3cccc(F)c3)C2)cs1 (stereo not given),x,103,2,2,2,100,x,x,x
CC(C)(Oc1ccc(Cl)cc1)C(=O)O/N=C(\N)c1ccncc1,6,103,2,6,6,101,x,x,x
Cc1ccc(C)c(Nc2nc3ccccc3n3cnnc23)c1,14,95,1,-8,4,98,x,x,x
COc1ccc(CNCCCSc2ncccn2)cc1OC,8,111,30*,3,7,132,123,14,102
CCOC(=O)c1ccc(Nc2nc(N)c3cc(OC)c(OC)cc3n2)cc1,17,113,30*,-17,34,141*,169,37,106
CCN(c1ccc(N=Cc2c(O)n(Cc3ccc(OC)cc3)c(=O)c3ccccc23)cc1)C(C)C,x,56*[inhibitor],175*,-9,x,x,98,-4,94
Cc1ccc(C(=O)NCCc2nnc3ccc(SCC(=O)Nc4c(C)cc(C)cc4C)nn23)cc1,-7,133*,1,-6,-3,108,103,2,101
O=C(COC(=O)C1(c2ccc(F)cc2)CCCC1)Nc1ncc(C(F)(F)F)cc1Cl,-2,133*,2,-3,6,111,101,-2,102
O=C1c2cccc3c(N4CCCCC4)ccc(c23)C(=O)N1c1ccccn1,6,96,-2,0,-144,94,x,x,x
CCCCC(CC)Cn1c(N)c(C#N)c2nc3ccccc3nc21 (stereo not given),9,118,54*,-7,1,183*,100,-1,105
CSc1ccc(-c2sc(Nc3ccccc3)n[n+]2-c2ccc(F)cc2)cc1,6,109,28*,-13,1,139*,128,12,111
O=C(O)c1nn(CC(=O)N(C2CCCCC2)C2CCCCC2)c(=O)c2ccccc12,-33,100,0,0,4,92,x,x,x
O=C(Nc1ccccc1)c1cccc(S(=O)(=O)Nc2ccccn2)c1,11,75*[inhibitor],-1,-6,3,91,105,1,99
CN(C)CCCN(C(=O)COc1ccccc1)c1nc2ccc(F)cc2s1,-5,104,9,-4,23,123,x,x,x
